# An excerpt weighted towards active compounds, which were near 1.7% of everything screened.
# GLP1R ag – GLP-1 receptor (human) agonism; P43220; HEK293 GLP-1R CRE-luciferase, luminescence, 4-6 h; cells express a hypersensitive GLP-1R form; Potency, µM (series often up to 45.6 µM), without a hit: top-dose activation, most hits filed as activators; 380,000 tested, 0.007% active; further: % of control where 0% means no effect
# Target sequence (P43220 whole entry, looked up): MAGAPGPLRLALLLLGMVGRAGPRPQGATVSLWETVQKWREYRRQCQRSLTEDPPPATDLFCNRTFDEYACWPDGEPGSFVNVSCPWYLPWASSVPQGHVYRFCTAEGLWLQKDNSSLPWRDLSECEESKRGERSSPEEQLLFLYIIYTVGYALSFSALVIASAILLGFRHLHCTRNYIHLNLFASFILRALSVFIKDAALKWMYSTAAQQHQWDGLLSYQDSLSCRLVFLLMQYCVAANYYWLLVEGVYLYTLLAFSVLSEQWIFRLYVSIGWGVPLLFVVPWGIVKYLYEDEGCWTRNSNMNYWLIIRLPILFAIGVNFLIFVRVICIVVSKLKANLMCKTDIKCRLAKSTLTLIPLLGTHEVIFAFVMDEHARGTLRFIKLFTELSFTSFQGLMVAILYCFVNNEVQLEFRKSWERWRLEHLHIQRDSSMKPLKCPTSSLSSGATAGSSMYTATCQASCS
# RGS4 inh – blocks human RGS4-accelerated GTP hydrolysis | P49798 | Potency, µM (series often up to 114 µM), without a hit: at the highest dose activity change, negative = inhibition, actives largely listed as inhibitors | 390,000 tested, 0.039% active | AID 504845 | Transcreener GDP fluorescence polarization, RGS4-accelerated GTP hydrolysis; further: on the % scale 0 is the no-effect control and ±100 the full control effect; nearly all actives have a fitted effect of over 75% in size
# Target sequence (P49798 whole entry, looked up): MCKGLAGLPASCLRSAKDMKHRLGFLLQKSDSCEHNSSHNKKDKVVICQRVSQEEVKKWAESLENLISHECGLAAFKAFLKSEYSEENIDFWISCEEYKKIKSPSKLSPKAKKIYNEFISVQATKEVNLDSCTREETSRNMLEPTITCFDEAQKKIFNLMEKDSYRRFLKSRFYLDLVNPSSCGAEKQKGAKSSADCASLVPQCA
#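 MLSMR compounds (23 nl, pin-transferred) preincubated 10 min at room temperature with a 500nM (2x) first reagent, then RGS4 at 900nM (2x) plus Transcreener GDP mix added; fluorescence polarization (620/688 nm) read before and after 90 min at 30 °C.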
# GLP1R inv ag – acts as inverse agonist at human GLP-1 receptor | P43220 | HEK293 GLP-1R CRE-luciferase, luminescence, 24 h; GLP-1R form is constitutively active | Potency, µM (top dose mostly 38.3 µM), for inactives: top-dose activity change, negative = inhibition, most hits filed as inhibitors | 410,000 tested, 1.6% active; further: on the % scale 0 is the no-effect control and ±100 the full control effect; nearly all actives have a fitted effect of over 55% in size
#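 HEK293 cells stably co-expressing a cAMP-responsive luciferase reporter and constitutively active GLP-1R were seeded, incubated 12 h, then exposed to compounds for 24 h at 37 C. Luminescence was read 12 min after detection reagent; inverse agonists lower signal.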
# PTHR1 agonist – activates the human parathyroid hormone receptor PTHR1; Q03431; HEK293 GP2 PTHR1 cells, GloSensor cAMP luminescence, 1 h; Potency, µM (top dose mostly 115 µM), without a hit: top-dose activation, most hits filed as activators; 410,000 tested, 0.075% active; further: nearly all actives have a fitted effect of over 55% in size
#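 HEK-293-derived GP2 cells expressing PTHR1 and a GloSensor cAMP reporter, 3,000/well, plated overnight, given luciferin plus IBMX (each 0.5 mM as added) for 1 h at 37 °C, then compound for 1 h at 37 °C. Luminescence was read after 15 min at room temperature.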
# HEK293 tox – cytotoxicity counter-screen for GLP-1 receptor inverse agonists; 410,000 tested, 0.13% active; HEK293 cAMP-luciferase reporter cells, luminescence, 24 h; Potency, µM (top dose mostly 38.3 µM), without a hit: at the highest dose activity change, negative = inhibition, hits mostly inhibitors;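 further: loss of luciferase light is scored as toxicity; on the % scale 0 is the no-effect control and ±100 the full control effect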
#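 Cells in DMEM/10% Nu serum/1% pen-strep, 1536-well format. Pre-incubated 12 h, dosed with 23 nL compound, incubated a further 24 h. Luciferase detection, 12 min at room temp, luminescence.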
# Starred values were filed as active, the others as inactive; i = inactive; ? = inconclusive; . = no result given; [ ] = dose if it differs, or a comment. The call rests on the fitted dose curve; in most records, active means well fitted curve in the direction sought with a large enough effect; inconclusive means small, poorly fitted or top-dose-only effect, or another doubt; inactive means no such curve, though single readings can be large; an effect the other way counts as inactive or inconclusive. Potency means the concentration at half of the fitted maximal effect.
SMILES,GLP1R ag,RGS4 inh,GLP1R inv ag,PTHR1 agonist,HEK293 tox
COc1cccc(NC(=O)C(OC(=O)c2cnc(C)cn2)c2ccccc2)c1 (stereo not given),-2%,-7%,12%,i,24%
O=C(c1cc2cc(Cl)ccc2oc1=O)N1CCCCCCC1,-2%,3%,-3%,-3%,3%
CC(CNC(=O)c1csc2c1CCCCC2)c1ccccc1 (stereo not given),.,-6%,?,-23%,4%
C/C(=N\N=C(N)N)c1ccc(Cl)c(Cl)c1,-2%,12%,8.9µM*,-3%,?
COc1ccc(Cl)cc1NC(=O)CCN1C(=O)c2ccccc2Sc2ncccc21,.,-7%,0%,i,0%
Cc1ccc(CSc2nc3ccccc3cc2C=O)cc1,2%,-27%,4µM*,-14%[57.5 µM],?
COc1ccc(CCn2c(SCCN3CCCCC3)nc3ccccc3c2=O)cc1OC,4%,4%,?,i,-17%
Cc1ccccc1OCCSc1nc2ccc(NC(=O)c3ccccc3)cc2s1,.,16%,2.8µM*,i,-7%
CCCCn1c(-c2nonc2N)nc2ccccc21,-5%,21%,-6%,-11%,4%
Cc1nccn1CC(O)COc1ccccc1 (stereo not given),-15%,44%,-24%,i,-5%
O=C(CSc1nnc(Cc2cccs2)n1-c1ccccc1)NC1CCCCC1,-3%,-16%,1.4µM*,-9%[57.5 µM],-15%
COC(=O)Cn1c(=N)n(CCN2CCCCC2)c2ccccc21,-1%,-42%,0%,i,-3%
CNC(=S)N/N=C(\C)c1ccc(C)c(C)c1,12%,-2%,3.5µM*,i,?
CN1CCN(c2ccc(CNC(=O)C3(C)Cc4c(-c5ccc6c(c5)OCO6)ccnc4O3)cc2)CC1 (stereo not given),22%,.,-15%,-9%,-5%
CCC(=O)N(Cc1cc2cc(C)c(C)cc2[nH]c1=O)C1CCCCC1,-3%,19%,10µM*,-63%[57.5 µM],-29%
COCCNC(=O)CCc1nnc2ccc(N3CCC(C)CC3)nn12,-4%,-8%,2%,i,12%
COCCN1C(=O)COc2ccccc2C1C(=O)NC(C)(C)C (stereo not given),1%,.,19%,i,1%
CCOC(=O)c1ccc(N2C(=O)c3n[nH]c(-c4ccco4)c3C2c2ccc(F)cc2)cc1 (stereo not given),-6%,-18%,?,-19%,-24%
Cc1ccc(NC(=O)Cn2nnnc2-c2ccccc2N)cc1,.,-15%,-23%,i,10%
Cc1ccccc1CC1(CO)CCCN(Cc2ccn[nH]2)C1 (stereo not given),6%,-8%,?,i,-3%
COC(=O)c1[nH]c2ccccc2c1NC(=O)CN1CCN(c2cccc(OC)c2)C(C)C1 (stereo not given),7%,33%,10µM*,i,-18%
Cc1cccc(Cn2cc(C(=O)c3ccccc3)c(=O)c3cc4c(cc32)OCO4)c1,.,0%,-6%,-16%,-10%
CCC(C)(C)n1nnnc1CN1CCN(C(c2ccccc2)c2ccccc2)CC1,-5%,-21%,10µM*,-9%,-12%
Cc1cc(NC(=O)CSc2nc3cc(Cl)ccc3o2)no1,5%,1%,2.5µM*,i,?
CCC(=O)c1ccccc1OCCCN1CCC(Cc2ccccc2)CC1,8%,-3%,7.9µM*,-31%,?
SMILES,GLP1R ag,RGS4 inh,GLP1R inv ag,PTHR1 agonist,HEK293 tox
COc1cc2c(c(OC)c1OC)C(=O)C(=Cc1ccccc1)O2,21%,0%,14%,-20%,9%
CCCOc1ccc(-c2nc(N3CCN(CC)CC3)c3ccccc3n2)cc1,13%,8%,7.9µM*,-18%,-28%
O=S1(=O)CC(N2CCN(CC3CC3)CC2)CN1Cc1ccc(F)cc1 (stereo not given),-1%,.,?,-21%,8%
COCCCNC(=S)N/N=C/c1cccc(OC)c1O,9%,-7%,1.1µM*,-18%,?
COC(=O)c1ccc(NC(=S)NC2CCCCC2C)cc1 (stereo not given),0%,-31%,10µM*,-7%,?
CCN(C(=O)COC(=O)c1[nH]c(C)c(C(C)=O)c1C)c1c(N)n(Cc2ccccc2)c(=O)[nH]c1=O,0%,-1%,12%,?,2%
CCCCCCCCCCCCCCCCCCc1ccc(C(=O)/C=C\C(=O)O)cc1,.,i,.,.,.
O=C(COC(=O)c1ccccc1OCc1ccccc1Cl)NCC1CCCO1 (stereo not given),20%,-1%,?,-31%,1%
CC(=O)C1N=NCC1c1ccccc1 (stereo not given),4%,-9%,?,i,0%
COc1cc(-c2cc(C(=O)Nc3ccc(S(=O)(=O)NCc4ccco4)cc3)c3ccccc3n2)cc(OC)c1OC,2%,26%,2µM*,i,-11%
O=S(=O)(Nc1cccc(-c2ccc(N3CCCCCC3)nn2)c1)c1ccccc1F,5%,12%,?,-2%,4%
CC(Sc1nnc(CN2CCCC2)n1Cc1ccccc1)C(=O)Nc1ccc(F)cc1Cl (stereo not given),22%,33%,5.6µM*,i,-4%
COc1ccccc1-c1c(-c2ccc(O)cc2O)n[nH]c1C(F)(F)F,-3%,8%,11µM*,-19%,-15%
CC1=C(C(=O)OC2CCCC2)C(c2coc3ccc(C)cc3c2=O)C2=C(CCCC2=O)N1 (stereo not given),1%,-10%[56.9 µM],-5%,-8%,-2%
CCOC(=O)c1c(C)[nH]c(N=Nc2ccc(C)cc2)c1C,23%,12%,?,-40%,?

# From PubChem BioAssay
